The supplement of paper PMC10127200
Counter-ions that a name gives are not always drawn.

Key:
Test in all cases: Euclidean distance of Cell Painting phenotypic profile (signed KS, 77 features) to DMSO centroid (dimensionless distance); 5 or 10 uM (library dependent); higher = stronger phenotypic change vs DMSO (phenoactivity)
Settings in all cases: 48 h
786-O = tested on: 786-O
Outline: (§1)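 Phenoactivity is defined as the Euclidean distance from a compound profile to the median vehicle profile. Each profile comprised 77 Harmony features, scored as signed Kolmogorov-Smirnov statistics versus same-plate vehicle wells, then plate-position corrected, correlation-weighted and replicate-averaged at the top dose. Five cancer lines and one healthy fibroblast line were exposed to library compounds for 48 h at 10 or 5 uM (0.1% DMSO final).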

A549 = tested on: A549
Outline: as §1

DU145 = tested on: DU145
Outline: as §1

FB = tested on: FB
Outline: as §1

HEPG2 = tested on: HEPG2
Outline: as §1

OVCAR4 = tested on: OVCAR4
Outline: as §1

SMILES | Euclidean distance (786-O) | Euclidean distance (A549) | Euclidean distance (DU145) | Euclidean distance (FB) | Euclidean distance (HEPG2) | Euclidean distance (OVCAR4)
Cc1c(C(N)=O)cc([N+](=O)[O-])cc1[N+](=O)[O-] [Dinitolmide] | 0.913 | 1.4 | 0.756 | 0.814 | 0.831 | 1.38
COc1ccc(NS(=O)(=O)c2ccc(N)cc2)nn1 [Sulfamethoxypyridazine] | 0.978 | 0.771 | 1.02 | 1.64 | 0.55 | 1.05
CCCCC1OC(=O)c2ccccc21 (configuration not stated) [3-n-Butylphathlide] | 1.36 | 0.948 | 0.834 | 1.38 | 0.575 | 1.15
CCCS(=O)(=O)N[C@H]1C[C@@H](N(C)c2ncnc3[nH]ccc23)C1 | 0.905 | 1.03 | 1.02 | 1.03 | 0.71 | 1.17
CCc1ccc(/C=C2/SC(=S)NC2=O)cc1 | 0.453 | 0.809 | 1.03 | 1.15 | 0.771 | 0.723
Cc1cc(=O)n(-c2ccccc2)n1C [Antipyrine] | 1.52 | 0.45 | 1.03 | 1.42 | 0.888 | 0.707
C[C@H](NCc1ccc(OCc2cccc(F)c2)cc1)C(N)=O [Safinamide Mesylate] | 0.672 | 0.63 | 0.559 | 0.645 | 0.55 | 1.14
CC(C)(C)C(=O)C(Oc1ccc(Cl)cc1)n1ccnc1 (configuration not stated) [Climbazole] | 0.898 | 0.838 | 0.641 | 1.02 | 0.579 | 1.29
OC[C@H]1O[C@@H](Oc2ccc(O)cc2)[C@H](O)[C@@H](O)[C@@H]1O [Arbutin] | 1.12 | 0.916 | 2.06 | 0.914 | 0.919 | 1.73
CC(=O)Oc1cc(C(C)C)c(OCCN(C)C)cc1C [Moxisylyte hydrochloride] | 0.394 | 0.612 | 1.83 | 1.12 | 0.369 | 0.608
CC(=O)OC(C)OC(=O)C(C)c1ccc(-c2ccccc2)c(F)c1 (configuration not stated) [Flurbiprofen Axetil] | 1.28 | 0.882 | 0.893 | 1.57 | 1.39 | 1.44
CC(=O)[C@H]1CC[C@H]2[C@@H]3C=CC4=CC(=O)CC[C@@]4(C)[C@@H]3CC[C@]12C [Dydrogesterone] | 0.672 | 0.859 | 0.732 | 1.15 | 1.01 | 0.899
O=C(CCCN1CC=C(n2c(=O)[nH]c3ccccc32)CC1)c1ccc(F)cc1 [Droperidol] | 1.34 | 0.569 | 0.766 | 0.888 | 0.689 | 0.73
COc1cc(Nc2ncc(F)c(Nc3ccc4c(n3)NC(=O)C(C)(C)O4)n2)cc(OC)c1OC | 1.65 | 3.73 | 2.9 | 3.35 | 1.78 | 2.24
CC(C)NCC(O)COc1cccc2[nH]ccc12 (configuration not stated) [Pindolol] | 0.941 | 0.858 | 0.721 | 1.06 | 0.588 | 0.895
CC1(N)CCN(c2cccnc2NC(=O)c2nc(-c3ncccc3C(F)(F)F)cnc2N)CC1 | 2.98 | 2.64 | 3.38 | 2.85 | 3.49 | 2.63
Cc1cc(C)c(Nc2ccnc(Nc3ccc(C#N)cc3)n2)c(C)c1 [Dapivirine (TMC120)] | 2.34 | 2.56 | 1.87 | 1.33 | 3.09 | 2.01
CN1CCN(CCCN2c3ccccc3Sc3ccc(C(F)(F)F)cc32)CC1 [Trifluoperazine 2HCl] | 2.52 | 2.25 | 1.58 | 2.19 | 3.04 | 1.8
CCOc1ccc(Cc2cc([C@@H]3O[C@H](CO)[C@@H](O)[C@H](O)[C@H]3O)ccc2Cl)cc1 [Dapagliflozin propanediol monohydrate] | 1.02 | 0.644 | 1.02 | 0.967 | 0.649 | 0.832
CC(C)N(CCCNC(=O)Nc1ccc(C(C)(C)C)cc1)C[C@H]1O[C@@H](n2ccc3c(N)ncnc32)[C@H](O)[C@@H]1O | 1.04 | 0.769 | 0.92 | 1.18 | 0.5 | 0.755
CO/N=C(\C(=O)N[C@@H]1C(=O)N2C(C(=O)O)=C(COC(N)=O)CS[C@H]12)c1ccco1 [Cefuroxime sodium] | 0.996 | 0.519 | 0.747 | 0.81 | 1.48 | 1.04
O=c1ccc2ccccc2o1 [Coumarin] | 1.02 | 0.975 | 1.08 | 1.25 | 0.824 | 1.2
Cc1cc(N2CCN([C@@H]3CN[C@H](C(=O)N4CCSC4)C3)CC2)n(-c2ccccc2)n1 [Teneligliptin hydrobromide] | 1.1 | 1.09 | 2.06 | 1.2 | 1.21 | 1.33
NCc1ccccc1CC(=O)N[C@@H]1C(=O)N2C(C(=O)O)=C(CSc3nnnn3CC(=O)O)CS[C@H]12 [Ceforanide] | 0.783 | 0.791 | 1.07 | 1.16 | 0.834 | 1.64

SMILES | Euclidean distance (786-O) | Euclidean distance (A549) | Euclidean distance (DU145) | Euclidean distance (FB) | Euclidean distance (HEPG2) | Euclidean distance (OVCAR4)
Cc1cccc(C)c1NC(=O)c1cc(S(N)(=O)=O)c(Cl)cc1O [Xipamide] | 1.51 | 0.665 | 0.648 | 1.08 | 0.576 | 1.08
O=C1c2cccc3c2[C@H](CCC3)CN1[C@@H]1CN2CCC1CC2 [Palonosetron HCl] | 1.56 | 0.602 | 0.971 | 0.972 | 1.29 | 1.22
CC(C)OC(=O)OCOP(=O)(CO[C@H](C)Cn1cnc2c(N)ncnc21)OCOC(=O)OC(C)C [Tenofovir Disoproxil Fumarate] | 3.16 | 2.92 | 1.88 | 3.17 | 3.46 | 2.99
OCc1ccc(-c2ccc(-c3ccc(CO)s3)o2)s1 | 2.79 | 2.26 | 1.44 | 2.66 | 4.78 | 5.04
Cc1ccc([C@@H]2O[C@H](CO)[C@@H](O)[C@H](O)[C@H]2O)cc1Cc1ccc(-c2ccc(F)cc2)s1 [Canagliflozin] | 1.32 | 1.86 | 0.716 | 1.12 | 0.807 | 1.77
CSCC1CN(/N=C/c2ccc([N+](=O)[O-])o2)C(=O)O1 (configuration not stated) [Nifuratel] | 0.806 | 0.74 | 0.807 | 0.93 | 1.19 | 1.09
CCN(CC)CCNC(=O)c1c(C)[nH]c(/C=C2\C(=O)Nc3ccc(F)cc32)c1C [Sunitinib] | 3.58 | 3.66 | 2.98 | 4.34 | 3.3 | 2.86
c1ccc2c(Oc3nc(Nc4ccc(N5CCOCC5)cc4)c4ncn(C5CCCCC5)c4n3)cccc2c1 [Purmorphamine] | 1.93 | 1.81 | 0.922 | 0.758 | 1.17 | 1.94
CC[C@@H]1C(=O)N(C)c2cnc(Nc3ccc(C(=O)N[C@H]4CC[C@H](N5CCN(CC6CC6)CC5)CC4)cc3OC)nc2N1C(C)C [Volasertib (BI 6727)] | 4.44 | 4.28 | 4.03 | 5.55 | 3.66 | 4.01
O=c1c(O)c(-c2ccc(O)c(O)c2)oc2cc(O)cc(O)c12 [Quercetin Dihydrate] | 0.703 | 1.01 | 0.731 | 0.799 | 0.874 | 0.868
CC(=O)N1C[C@H](O)C[C@H]1C(=O)O [Oxaceprol] | 0.691 | 0.845 | 0.785 | 0.895 | 0.812 | 1.28
COc1cc(NS(=O)(=O)c2ccc(N)cc2)nc(OC)n1 [SulfadiMethoxine sodium] | 1.05 | 0.781 | 0.776 | 1.03 | 0.428 | 0.631
CC(O)Cn1cnc2c1c(=O)n(C)c(=O)n2C (configuration not stated) [Proxyphylline] | 1.48 | 0.998 | 0.788 | 0.934 | 0.686 | 1.03
Cn1cnc2c(F)c(Nc3ccc(Br)cc3Cl)c(C(=O)NOCCO)cc21 [Selumetinib (AZD6244)] | 2.23 | 2.67 | 2.91 | 2.95 | 1.72 | 2.19
O=C(O)c1cc(/N=N/c2ccc(S(=O)(=O)Nc3ccccn3)cc2)ccc1O [Sulfasalazine] | 1.02 | 0.839 | 0.638 | 1.14 | 0.963 | 0.897
Cc1c(NC(=O)OC[C@@H]2COCCN2)cn2ncnc(Nc3ccc4c(cnn4Cc4cccc(F)c4)c3)c12 | 2.06 | 1.47 | 1.13 | 1.52 | 1.28 | 0.963
COc1ccc2cc3[n+](cc2c1OC)CCc1cc2c(cc1-3)OCO2 [Berberine] | 1.31 | 1.85 | 0.876 | 1.96 | 1.57 | 1.4
O=C(Nc1cccc2c(=O)cc(-c3nnn[nH]3)oc12)c1ccc(OCCCCc2ccccc2)cc1 [Pranlukast] | 0.942 | 1.36 | 0.906 | 0.842 | 1.13 | 0.86
CN(C)CCCN1c2ccccc2Sc2ccc(C(F)(F)F)cc21 [Triflupromazine hydrochloride] | 1.77 | 1.63 | 1.6 | 2.36 | 1.76 | 1.47
CCC(=O)Nc1cccc(Oc2nc(Nc3ccc(N4CCN(C)CC4)cc3OC)ncc2Cl)c1 | 1.62 | 1.63 | 0.903 | 1.15 | 1.61 | 1.26
O=C(O)c1cn(C2CC2)c2cc(N3CCNCC3)c(F)cc2c1=O [Ciprofloxacin hydrochloride hydrate] | 1.39 | 0.835 | 0.784 | 1.29 | 0.735 | 1.87
COc1ccccc1N1CCN(CCN(C(=O)C2CCCCC2)c2ccccn2)CC1 | 0.724 | 1.67 | 1.84 | 3.28 | 2.11 | 4.14
C[C@H]1O[C@@H](Oc2c(-c3cc(O)c(O)c(O)c3)oc3cc(O)cc(O)c3c2=O)[C@@H](O)[C@@H](O)[C@@H]1O [Myricitrin] | 1.28 | 0.726 | 1.03 | 1.54 | 0.535 | 0.952
